Source: the supplement of paper PMC11732987, “Enantioselective OTUD7B fragment discovery through chemoproteomics screening and high-throughput optimisation” (Communications Chemistry, 2025)

What was measured:
Test in all cases: log2 ratio of Biotin-Ahx-Ub-VS probe labelling (fragment/DMSO); higher = less target engagement (more negative = stronger competition), active = hit call of the paper (q ≤ 0.05, log2 ratio ≤ -1)
Settings in all cases: compound concentration: 200 uM; treatment time: 3 h
USP19 = target: T1, USP19 (UniProt O94966)
T1 sequence (whole entry): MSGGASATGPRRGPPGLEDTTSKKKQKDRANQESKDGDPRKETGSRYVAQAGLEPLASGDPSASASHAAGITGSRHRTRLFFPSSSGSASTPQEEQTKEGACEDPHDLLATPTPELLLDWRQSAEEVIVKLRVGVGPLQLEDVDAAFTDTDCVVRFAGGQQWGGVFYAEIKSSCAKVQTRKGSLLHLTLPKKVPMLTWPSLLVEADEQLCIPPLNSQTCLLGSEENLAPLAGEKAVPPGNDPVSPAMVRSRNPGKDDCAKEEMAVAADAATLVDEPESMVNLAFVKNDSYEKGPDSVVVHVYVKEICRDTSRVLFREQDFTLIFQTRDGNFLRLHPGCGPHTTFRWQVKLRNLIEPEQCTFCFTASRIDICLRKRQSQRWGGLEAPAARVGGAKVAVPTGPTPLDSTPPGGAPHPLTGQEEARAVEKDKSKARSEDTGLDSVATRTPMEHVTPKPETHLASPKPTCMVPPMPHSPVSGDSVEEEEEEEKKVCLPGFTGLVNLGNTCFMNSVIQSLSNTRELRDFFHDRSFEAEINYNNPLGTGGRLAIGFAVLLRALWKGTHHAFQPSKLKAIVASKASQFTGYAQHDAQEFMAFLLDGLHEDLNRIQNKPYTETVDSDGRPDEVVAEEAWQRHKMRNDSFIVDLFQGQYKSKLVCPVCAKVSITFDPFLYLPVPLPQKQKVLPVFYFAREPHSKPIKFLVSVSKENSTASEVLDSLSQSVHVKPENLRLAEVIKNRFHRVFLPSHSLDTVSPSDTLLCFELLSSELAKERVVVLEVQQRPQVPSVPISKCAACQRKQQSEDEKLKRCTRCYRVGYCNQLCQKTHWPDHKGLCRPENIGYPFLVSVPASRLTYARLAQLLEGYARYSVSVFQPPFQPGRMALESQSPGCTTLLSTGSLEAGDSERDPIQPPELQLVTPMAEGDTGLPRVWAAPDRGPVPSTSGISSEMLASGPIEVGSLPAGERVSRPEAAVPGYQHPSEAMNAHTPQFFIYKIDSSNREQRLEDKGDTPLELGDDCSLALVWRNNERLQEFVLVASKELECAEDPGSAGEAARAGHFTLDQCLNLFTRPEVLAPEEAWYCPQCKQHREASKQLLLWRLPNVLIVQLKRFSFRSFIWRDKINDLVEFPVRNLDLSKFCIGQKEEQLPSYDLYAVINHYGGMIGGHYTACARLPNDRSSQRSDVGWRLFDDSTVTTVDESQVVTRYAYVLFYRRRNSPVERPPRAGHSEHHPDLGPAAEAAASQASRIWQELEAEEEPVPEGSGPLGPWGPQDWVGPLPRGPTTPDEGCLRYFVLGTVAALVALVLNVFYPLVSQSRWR
In short: (§1)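 HEK293T lysate, 495 µg per sample in Tris/CHAPS/IGEPAL buffer with protease inhibitors, was treated in triplicate with fragment at 200 µM or vehicle for 3 h and then with Biotin-Ahx-Ub-VS at 0.5 µM final for 1 h. Labelled DUBs were NeutrAvidin-enriched, digested with LysC and trypsin, and run by diaPASEF LC-MS/MS. Spectronaut label-free quantities were global-median-normalised, and values are average log2 fragment/vehicle ratios by unpaired t-test on proteins with ≥2 unique peptides.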

USP22 = target: T2, USP22 (UniProt Q9UPT9)
T2 sequence (whole entry): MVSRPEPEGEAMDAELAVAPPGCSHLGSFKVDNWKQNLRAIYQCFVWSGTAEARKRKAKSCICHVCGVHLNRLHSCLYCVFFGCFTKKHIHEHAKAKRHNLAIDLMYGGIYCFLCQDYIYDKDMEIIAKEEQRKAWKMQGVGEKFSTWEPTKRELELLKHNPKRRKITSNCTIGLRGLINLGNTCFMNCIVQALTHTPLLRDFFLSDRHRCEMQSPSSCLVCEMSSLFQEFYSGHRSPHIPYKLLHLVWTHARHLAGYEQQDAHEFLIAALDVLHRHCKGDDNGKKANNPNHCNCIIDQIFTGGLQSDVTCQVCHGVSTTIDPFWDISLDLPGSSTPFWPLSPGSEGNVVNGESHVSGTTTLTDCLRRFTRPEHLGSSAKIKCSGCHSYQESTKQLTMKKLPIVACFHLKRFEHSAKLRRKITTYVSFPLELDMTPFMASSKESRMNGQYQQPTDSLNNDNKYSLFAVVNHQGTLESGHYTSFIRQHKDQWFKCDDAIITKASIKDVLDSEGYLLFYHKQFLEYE
In short: as §1

USP24 = USP24 (UniProt Q9UPU5)
Sequence of USP24 (Q9UPU5 whole entry): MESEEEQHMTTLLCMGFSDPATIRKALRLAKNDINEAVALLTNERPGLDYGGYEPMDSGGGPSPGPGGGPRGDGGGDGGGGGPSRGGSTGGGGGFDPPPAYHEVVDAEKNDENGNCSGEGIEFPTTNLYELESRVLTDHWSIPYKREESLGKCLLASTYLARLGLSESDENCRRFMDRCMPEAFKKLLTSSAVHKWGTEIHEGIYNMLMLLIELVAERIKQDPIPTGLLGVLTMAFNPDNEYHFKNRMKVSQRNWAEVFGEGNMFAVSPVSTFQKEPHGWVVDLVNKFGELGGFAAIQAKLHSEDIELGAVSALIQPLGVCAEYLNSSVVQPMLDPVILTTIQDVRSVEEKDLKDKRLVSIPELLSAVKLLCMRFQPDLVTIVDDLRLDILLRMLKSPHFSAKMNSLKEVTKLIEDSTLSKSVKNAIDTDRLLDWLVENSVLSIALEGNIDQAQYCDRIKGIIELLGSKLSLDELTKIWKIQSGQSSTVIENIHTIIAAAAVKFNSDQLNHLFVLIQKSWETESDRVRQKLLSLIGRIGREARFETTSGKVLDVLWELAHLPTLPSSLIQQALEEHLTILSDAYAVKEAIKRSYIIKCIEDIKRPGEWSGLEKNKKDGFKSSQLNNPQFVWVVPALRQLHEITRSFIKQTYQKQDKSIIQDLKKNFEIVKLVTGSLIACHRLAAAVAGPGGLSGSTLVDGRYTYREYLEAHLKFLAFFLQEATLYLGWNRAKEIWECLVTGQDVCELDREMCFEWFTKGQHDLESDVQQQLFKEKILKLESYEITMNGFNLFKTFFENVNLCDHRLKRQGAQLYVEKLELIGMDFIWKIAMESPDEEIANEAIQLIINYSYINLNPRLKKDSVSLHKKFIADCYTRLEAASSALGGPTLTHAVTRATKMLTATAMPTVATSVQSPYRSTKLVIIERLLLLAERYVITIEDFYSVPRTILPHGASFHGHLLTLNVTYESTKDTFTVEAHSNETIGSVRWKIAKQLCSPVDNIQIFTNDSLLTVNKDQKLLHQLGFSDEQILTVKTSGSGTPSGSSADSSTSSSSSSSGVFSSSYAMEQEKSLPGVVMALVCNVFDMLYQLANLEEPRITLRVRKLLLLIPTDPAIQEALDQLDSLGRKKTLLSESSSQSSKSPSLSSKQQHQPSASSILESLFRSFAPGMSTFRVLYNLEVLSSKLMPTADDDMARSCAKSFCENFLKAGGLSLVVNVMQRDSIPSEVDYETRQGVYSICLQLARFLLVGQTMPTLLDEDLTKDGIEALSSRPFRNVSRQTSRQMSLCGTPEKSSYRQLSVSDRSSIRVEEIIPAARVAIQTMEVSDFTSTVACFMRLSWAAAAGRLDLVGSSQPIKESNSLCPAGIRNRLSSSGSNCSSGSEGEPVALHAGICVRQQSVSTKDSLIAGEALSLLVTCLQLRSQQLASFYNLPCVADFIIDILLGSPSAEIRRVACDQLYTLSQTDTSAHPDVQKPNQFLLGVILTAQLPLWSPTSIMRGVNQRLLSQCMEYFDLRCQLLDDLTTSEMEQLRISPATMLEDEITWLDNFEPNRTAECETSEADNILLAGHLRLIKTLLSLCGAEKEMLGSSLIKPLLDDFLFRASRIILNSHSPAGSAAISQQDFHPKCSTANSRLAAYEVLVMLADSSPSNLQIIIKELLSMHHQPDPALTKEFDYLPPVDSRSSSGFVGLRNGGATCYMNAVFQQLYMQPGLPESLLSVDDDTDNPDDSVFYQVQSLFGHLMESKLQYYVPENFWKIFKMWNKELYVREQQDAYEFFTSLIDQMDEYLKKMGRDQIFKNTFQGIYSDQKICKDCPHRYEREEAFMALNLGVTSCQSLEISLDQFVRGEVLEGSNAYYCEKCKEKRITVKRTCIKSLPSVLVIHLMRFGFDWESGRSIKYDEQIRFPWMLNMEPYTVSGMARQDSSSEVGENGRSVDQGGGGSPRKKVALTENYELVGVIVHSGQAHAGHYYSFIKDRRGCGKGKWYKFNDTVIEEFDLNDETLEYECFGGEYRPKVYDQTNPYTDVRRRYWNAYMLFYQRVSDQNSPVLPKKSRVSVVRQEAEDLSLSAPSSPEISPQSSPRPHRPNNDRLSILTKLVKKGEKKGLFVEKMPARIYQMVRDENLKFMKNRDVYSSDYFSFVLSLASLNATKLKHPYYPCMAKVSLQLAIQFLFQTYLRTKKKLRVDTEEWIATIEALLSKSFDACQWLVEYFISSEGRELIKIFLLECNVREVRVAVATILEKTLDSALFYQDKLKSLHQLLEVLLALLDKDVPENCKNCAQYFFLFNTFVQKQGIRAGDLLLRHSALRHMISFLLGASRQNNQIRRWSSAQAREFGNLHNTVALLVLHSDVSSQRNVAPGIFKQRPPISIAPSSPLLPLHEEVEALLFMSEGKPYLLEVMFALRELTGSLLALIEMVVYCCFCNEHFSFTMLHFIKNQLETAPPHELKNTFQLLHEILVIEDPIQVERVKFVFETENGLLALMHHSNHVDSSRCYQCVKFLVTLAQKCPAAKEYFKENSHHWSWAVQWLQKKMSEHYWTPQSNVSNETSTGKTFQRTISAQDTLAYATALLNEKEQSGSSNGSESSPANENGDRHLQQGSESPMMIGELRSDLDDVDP
In short: as §1

USP25 = target: T3, USP25 (UniProt Q9UHP3)
T3 sequence (whole entry): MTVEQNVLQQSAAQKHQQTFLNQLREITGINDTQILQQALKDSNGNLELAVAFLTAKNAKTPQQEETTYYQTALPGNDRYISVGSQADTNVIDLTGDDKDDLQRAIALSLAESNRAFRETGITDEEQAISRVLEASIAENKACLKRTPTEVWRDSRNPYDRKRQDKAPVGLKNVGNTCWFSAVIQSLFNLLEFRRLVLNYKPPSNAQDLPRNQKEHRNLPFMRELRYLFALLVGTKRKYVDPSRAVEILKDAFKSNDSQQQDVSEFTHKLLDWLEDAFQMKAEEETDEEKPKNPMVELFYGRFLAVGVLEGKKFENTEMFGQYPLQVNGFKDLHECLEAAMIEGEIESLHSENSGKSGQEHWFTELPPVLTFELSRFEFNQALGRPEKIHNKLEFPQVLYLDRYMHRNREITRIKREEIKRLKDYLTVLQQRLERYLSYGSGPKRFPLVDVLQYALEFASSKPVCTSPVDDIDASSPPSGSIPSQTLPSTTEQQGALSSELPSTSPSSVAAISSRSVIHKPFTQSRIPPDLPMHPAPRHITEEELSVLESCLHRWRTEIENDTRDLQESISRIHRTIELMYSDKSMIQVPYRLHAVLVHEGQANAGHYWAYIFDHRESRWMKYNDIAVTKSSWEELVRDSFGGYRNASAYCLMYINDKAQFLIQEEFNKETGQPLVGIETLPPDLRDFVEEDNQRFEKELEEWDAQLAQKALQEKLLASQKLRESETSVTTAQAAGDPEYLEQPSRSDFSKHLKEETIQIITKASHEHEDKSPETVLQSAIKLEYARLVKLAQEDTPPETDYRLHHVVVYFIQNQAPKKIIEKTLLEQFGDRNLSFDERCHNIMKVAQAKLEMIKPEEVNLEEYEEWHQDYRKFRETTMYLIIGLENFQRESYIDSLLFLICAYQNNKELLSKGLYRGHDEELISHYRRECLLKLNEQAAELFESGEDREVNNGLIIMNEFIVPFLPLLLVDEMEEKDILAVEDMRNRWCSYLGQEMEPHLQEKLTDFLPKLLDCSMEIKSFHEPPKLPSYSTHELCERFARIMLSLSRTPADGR
In short: as §1

USP28 = target: T4, USP28 (UniProt Q96RU2)
T4 sequence (whole entry): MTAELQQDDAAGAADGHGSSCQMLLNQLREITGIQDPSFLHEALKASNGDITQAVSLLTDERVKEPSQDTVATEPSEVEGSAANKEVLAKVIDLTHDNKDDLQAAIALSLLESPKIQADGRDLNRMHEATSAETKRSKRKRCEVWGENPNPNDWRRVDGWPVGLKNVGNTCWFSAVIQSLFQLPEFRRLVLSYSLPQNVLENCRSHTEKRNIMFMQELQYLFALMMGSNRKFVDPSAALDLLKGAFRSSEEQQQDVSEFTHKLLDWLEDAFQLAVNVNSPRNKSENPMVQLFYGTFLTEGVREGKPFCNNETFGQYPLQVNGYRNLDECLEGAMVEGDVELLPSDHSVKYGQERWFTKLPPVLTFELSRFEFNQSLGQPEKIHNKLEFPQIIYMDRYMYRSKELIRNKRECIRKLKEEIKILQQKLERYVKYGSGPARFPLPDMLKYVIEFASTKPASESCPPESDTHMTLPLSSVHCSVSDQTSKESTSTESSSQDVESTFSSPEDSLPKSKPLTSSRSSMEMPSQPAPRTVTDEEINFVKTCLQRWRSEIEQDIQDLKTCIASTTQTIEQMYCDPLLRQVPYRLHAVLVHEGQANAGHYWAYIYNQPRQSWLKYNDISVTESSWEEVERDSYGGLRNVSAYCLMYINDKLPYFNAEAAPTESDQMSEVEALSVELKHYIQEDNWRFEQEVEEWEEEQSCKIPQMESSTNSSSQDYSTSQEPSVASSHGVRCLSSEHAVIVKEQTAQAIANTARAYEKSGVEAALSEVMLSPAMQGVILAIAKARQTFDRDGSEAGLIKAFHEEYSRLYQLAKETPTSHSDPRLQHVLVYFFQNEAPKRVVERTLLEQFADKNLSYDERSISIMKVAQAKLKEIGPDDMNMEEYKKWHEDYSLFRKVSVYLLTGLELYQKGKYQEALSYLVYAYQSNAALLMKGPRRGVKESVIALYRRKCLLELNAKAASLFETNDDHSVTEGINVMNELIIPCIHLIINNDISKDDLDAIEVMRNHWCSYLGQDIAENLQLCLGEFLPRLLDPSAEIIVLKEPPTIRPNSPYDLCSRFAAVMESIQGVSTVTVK
In short: as §1

Measured: log2 ratio of Biotin-Ahx-Ub-VS probe labelling

O=C(CCl)N1CCc2ccccc2C(O)C1 (stereo not given)
inactive: USP19 -0.315 | USP22 -0.345 | USP24 -0.483 | USP25 -0.343 | USP28 -0.698
